Rtt109 Vps75: inhibitors of Candida albicans Rtt109/Vps75 histone acetyltransferase; inhibition, % at 34.9 µM; Q5AAJ8; 330,000 compounds, 0.16% hits; purified Rtt109/Vps75, ThioGlo CoA-SH fluorescence, 4 h;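 active means inhibition of at least 50% in every replicate; inconclusive means best replicate reaches 50% inhibition but some replicates fall short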
Target sequence (Q5AAJ8 whole entry, looked up): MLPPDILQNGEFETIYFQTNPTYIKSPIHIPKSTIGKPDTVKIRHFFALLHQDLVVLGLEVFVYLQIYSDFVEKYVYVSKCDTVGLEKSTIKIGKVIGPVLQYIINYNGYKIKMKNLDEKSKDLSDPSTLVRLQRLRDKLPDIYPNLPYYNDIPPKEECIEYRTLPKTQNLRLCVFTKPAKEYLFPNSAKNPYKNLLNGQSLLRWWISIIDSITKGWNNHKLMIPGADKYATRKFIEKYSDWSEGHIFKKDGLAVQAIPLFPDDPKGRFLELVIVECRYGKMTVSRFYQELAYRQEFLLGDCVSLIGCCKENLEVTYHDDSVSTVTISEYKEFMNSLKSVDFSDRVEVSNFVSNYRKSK
PKA-R1A act: activates the PKA-R1A holoenzyme complex; P00514+P68181; PKA-R1A dissociation, Cy5-IP20 fluorescence polarization; scaled: DMSO 0%, 113 µM cGMP 100%; activation, % at 11.4 µM; 340,000 compounds, 0.083% hits; AID 504707;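 active means percent activation above the mean of all tested compounds plus 3 SD, cut at about 19% in these data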;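 further: higher means more PKAc released from R1A so a rise in polarization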
HDAC3 inh: blocks human histone deacetylase 3. O15379. recombinant HDAC3, fluorogenic peptide/trypsin coupled, fluorescence. inhibition, % at 8.3 µM. 320,000 compounds, 0.15% hits; in the data active means inhibition above about 26%, passing the limit was not always enough; inconclusive means no clear call, values can overlap the other calls
PKA-R2B act: PKA-R2B complex activation. P22694+P31323. PKA-R2B holoenzyme dissociation, Cy5-IP20 fluorescence polarization; R2B truncated from residue 108, S112A mutant; 0% DMSO only, 100% 113 µM cGMP. activation, % at 11.4 µM. 340,000 compounds, 0.079% hits. AID 504700;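 active means activation above a cutoff set at the mean over all compounds plus 3 SD, cut at about 18% in these data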;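 further: higher means more holoenzyme dissociation and a rise in polarization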
R1A FP artifact: FP assay interference, PKA-R1A counter-screen; shares compounds with PKA-R1A act; Cy5-IP20 peptide alone, fluorescence polarization artifact counterscreen; activation, % at 11.4 µM; 280 compounds, 7% hits; AID 504799;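 active means mean activation over triplicate runs exceeds the adjusted cutoff derived for the parent primary screen, cut at about 19% in these data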;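 further: no PKA protein present so any polarization rise reflects compound interference; 0% = tracer peptide mix alone and 100% = mix with added PKA catalytic subunit; higher means stronger polarization artifact and likely false positive in parent screen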
PKA-R1A act conf: confirmation of PKA-R1A complex activators; shares compounds with PKA-R1A act; 280 compounds, 9% hits; AID 504800; Cy5-IP20 fluorescence polarization, PKA-R1A holoenzyme dissociation; activation, % at 11.4 µM;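 active means mean activation over replicate wells exceeds the adjusted hit threshold taken from the earlier primary screen, cut at about 20% in these data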;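 further: 0% = holoenzyme mix with DMSO only and 100% = cGMP-activated control wells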
The depositor's hits bear a star. Compounds with a hit are over-represented: about 0.43% of the library has one in this group of screens.

`CCOc1cc(CNC(=O)CN2C(=O)c3ccccc3S2(=O)=O)ccc1OC` gave Rtt109 Vps75 7, PKA-R1A act 19*, HDAC3 inh -5, PKA-R2B act -6, R1A FP artifact -1 and PKA-R1A act conf 0.
Nc1ccc(Sc2ccccc2Cl)nc1 was read as Rtt109 Vps75 -35, PKA-R1A act -13, HDAC3 inh 2 and PKA-R2B act 3.
Screening NC(=O)Cn1cnc2nc3n(c2c1=O)CCC3 returned Rtt109 Vps75 -15, PKA-R1A act -6, HDAC3 inh 1 and PKA-R2B act 5.
For O=C(/C=C/c1cn(CC(O)CN2CCCCC2)c2ccccc12)c1cccs1 (stereo not drawn) the results were Rtt109 Vps75 4, PKA-R1A act -10, HDAC3 inh 10 and PKA-R2B act 4.
`O=C(NCc1ccccc1Cl)c1ccc(S(=O)(=O)Nc2cccc(C(F)(F)F)c2)cc1` gave Rtt109 Vps75 3, PKA-R1A act 22*, HDAC3 inh inconclusive, PKA-R2B act 12, R1A FP artifact 26* and PKA-R1A act conf 22*.
`O=C(CSC(=S)N1CCCCC1)c1ccccc1` gave Rtt109 Vps75 1, PKA-R1A act 20*, HDAC3 inh 3, PKA-R2B act 9, R1A FP artifact 1 and PKA-R1A act conf 1.
For CC1CCCN(CCC(=O)c2ccc(Br)cc2)C1 (stereo not drawn) the results were Rtt109 Vps75 5, PKA-R1A act 19*, HDAC3 inh -1, PKA-R2B act -3, R1A FP artifact 3 and PKA-R1A act conf -1.
O=C(Nc1ccc(Oc2cccnc2)cc1)C1CCN(Cc2ccccc2)CC1 was read as Rtt109 Vps75 -2, PKA-R1A act 19*, HDAC3 inh -6, PKA-R2B act 2, R1A FP artifact 2 and PKA-R1A act conf 1.
`COc1cc(C(=O)Oc2cc(N)n(S(=O)(=O)c3ccc(F)cc3)n2)cc(OC)c1OC` gave Rtt109 Vps75 6, PKA-R1A act -5, HDAC3 inh 7 and PKA-R2B act -3.
Cc1ccc(CC(=O)NCCc2ccc(S(N)(=O)=O)cc2)cc1 was read as Rtt109 Vps75 1, PKA-R1A act 19*, HDAC3 inh -5, PKA-R2B act 7, R1A FP artifact 0 and PKA-R1A act conf -2.
`O=C(C[n+]1cc(-c2ccc(Cl)cc2)n2c1CCC2)N1c2ccccc2Sc2ccccc21` gave Rtt109 Vps75 17, PKA-R1A act -5, HDAC3 inh 3 and PKA-R2B act 4.
For COc1cc(C(=O)NN=Cc2ccc(N(C)C)cc2)cc(OC)c1OC the results were PKA-R1A act 0 and PKA-R2B act 6.
`CN1C(CCl)Nc2cc(Cl)c(S(N)(=O)=O)cc2S1(=O)=O` (stereo not drawn) gave Rtt109 Vps75 -3, PKA-R1A act -2 and PKA-R2B act -4.
`COc1ccc(CNC(=O)CNC(=O)c2c(C)nn(C)c2Cl)cc1` gave Rtt109 Vps75 -29, PKA-R1A act 19*, HDAC3 inh -4, PKA-R2B act 0, R1A FP artifact 5 and PKA-R1A act conf 3.
COCCn1c(N)c(N(Cc2ccccc2)C(=O)COc2ccc(F)cc2Cl)c(=O)[nH]c1=O was read as Rtt109 Vps75 6, PKA-R1A act 20*, HDAC3 inh 0, PKA-R2B act 0, R1A FP artifact 4 and PKA-R1A act conf 5.
`COc1ccccc1/C=N/NC(=O)C(=O)N1CCN(c2ccccc2OC)CC1` gave Rtt109 Vps75 -3, PKA-R1A act 0, HDAC3 inh 4 and PKA-R2B act -7.
CCn1c(SCC(=O)Nc2ccc(OC)c(OC)c2)nnc1-c1cccs1 was read as Rtt109 Vps75 1, PKA-R1A act -4, HDAC3 inh -5 and PKA-R2B act 7.
Cc1c(-c2ccccc2)[n+](=O)c(-c2ccc(Cl)cc2)c(C)n1[O-] was read as Rtt109 Vps75 3, PKA-R1A act 19*, HDAC3 inh 1, PKA-R2B act -3, R1A FP artifact 5 and PKA-R1A act conf 3.
For Cc1c(C(=O)NC2CCCc3ccccc32)cccc1[N+](=O)[O-] (stereo not drawn) the results were Rtt109 Vps75 6, PKA-R1A act 23*, HDAC3 inh -1, PKA-R2B act 8, R1A FP artifact 2 and PKA-R1A act conf 0.
Screening COc1ccc(Cl)cc1NC(=O)CN(C)CC(=O)Nc1ccc(C)cc1Br returned Rtt109 Vps75 10, PKA-R1A act 3, HDAC3 inh 4 and PKA-R2B act -8.
Screening COCCN(C(=O)CSc1nc2nc(C)cc(C)n2n1)c1c(N)n(Cc2ccccc2)c(=O)[nH]c1=O returned Rtt109 Vps75 -9, PKA-R1A act 20*, HDAC3 inh 6, PKA-R2B act -1, R1A FP artifact 5 and PKA-R1A act conf 3.
Screening Cc1c(C(=O)Nc2ccc(Oc3ccccc3)cc2)sc2nc3n(c(=O)c12)CCC3 returned Rtt109 Vps75 7, PKA-R1A act 21*, HDAC3 inh 10, PKA-R2B act 1, R1A FP artifact -2 and PKA-R1A act conf 0.
Screening COc1ccc(Cn2ccnc2)cc1Br returned Rtt109 Vps75 -4, PKA-R1A act 20*, HDAC3 inh 1, PKA-R2B act 8, R1A FP artifact 1 and PKA-R1A act conf 1.
For COc1ccc(CC(=O)NCCc2ccc(S(N)(=O)=O)cc2)cc1 the results were Rtt109 Vps75 6, PKA-R1A act -4, HDAC3 inh 13 and PKA-R2B act 2.
For CCC(C)NC(=O)CN1C(=O)C(CC)Sc2ccccc21 (stereo not drawn) the results were Rtt109 Vps75 4, PKA-R1A act -9, HDAC3 inh -1 and PKA-R2B act -8.
COc1ccccc1NC(=O)N(C)C[C@H]1Oc2ncc(C#CCN(C)C)cc2C(=O)N([C@H](C)CO)C[C@H]1C was read as PKA-R1A act 21*, PKA-R2B act -13, R1A FP artifact 0 and PKA-R1A act conf -1.
Screening Cc1cc(C(=O)OCC(=O)Nc2ccccc2Br)c(C)o1 returned Rtt109 Vps75 2, PKA-R1A act 1, HDAC3 inh 2 and PKA-R2B act 4.
Screening COc1ccc2nc(NC(=O)c3ccc(NC(=O)C4CCCO4)cc3)sc2c1 (stereo not drawn) returned Rtt109 Vps75 -10, PKA-R1A act 20*, HDAC3 inh -11, PKA-R2B act 5, R1A FP artifact 0 and PKA-R1A act conf -2.
`Fc1ccccc1N1CCN(C2CCN(Cc3c[nH]c4ccccc34)CC2)CC1` gave Rtt109 Vps75 10, PKA-R1A act 19*, HDAC3 inh -5, PKA-R2B act -1, R1A FP artifact 4 and PKA-R1A act conf 3.
`COc1cc(NC(=O)c2cc(-c3ccco3)on2)cc(OC)c1OC` gave Rtt109 Vps75 1, PKA-R1A act 19*, HDAC3 inh 2, PKA-R2B act -3, R1A FP artifact 3 and PKA-R1A act conf 0.

Screening results as filed in PubChem.
